Test results as given in PubChem BioAssay.
Inconclusive results are not listed. Active and inactive are the calls of the source.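 The calls were made as follows, unless noted: active = percent response above a set limit, the screen-wide mean plus 3 SD (cut at about 130% in these data); inactive = the rest.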

Key:
[1] = rapamycin-like changes in RPL19A-GFP expression – cell-based, S. cerevisiae, multiplex flow cytometry, primary screen (AID 1862; in the data active = percent of DMSO control GFP below about 86%;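 also: lower values mimic rapamycin by blocking the RPL19A rise seen in DMSO cells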); conditions: S. cerevisiae RPL19A-GFP strain, flow cytometry fluorescence, 3 h; at 10 µM; stronger effect = lower value
[2] = TOR pathway GLN3 branch reporter MEP2-GFP changes – S. cerevisiae, multiplex flow cytometry, primary screen (AID 1867;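 active = GFP response, as percent of the DMSO control, above the screen-wide mean plus 3 SD, about 139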;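 also: median GFP channel fluorescence of barcode-gated MEP2-GFP cells measured by flow cytometry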); conditions: S. cerevisiae MEP2-GFP strain, 3 h, at 10 µM, stronger effect = higher value, 100% means same as DMSO wells
[3] = TOR pathway RTG branch CIT2 reporter changes – S. cerevisiae, GFP fusion, multiplex flow cytometry, primary screen (AID 1870);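 also: barcoded CIT2-GFP strain pooled with four other GFP strains with rapamycin as positive control; median GFP fluorescence per well over plate mean of DMSO wells so 100% = DMSO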; conditions: S. cerevisiae CIT2-GFP expression, 3 h, at 10 µM, stronger effect = higher value
[4] = TOR pathway LAP4-GFP level changes – S. cerevisiae, multiplex flow cytometry, primary screen (AID 1873;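 active = GFP signal, as percent of the solvent control, above the screen mean plus 3 SD, about 149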); conditions: S. cerevisiae LAP4-GFP expression, 3 h, at 10 µM, stronger effect = higher value
[5] = yeast AGP1-GFP level changes, GLN3 branch – cell-based, multiplex flow cytometry, S. cerevisiae, primary screen (AID 1887;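 active = GFP signal above the screen-wide mean plus 3 SD, that is over about 124.5% of the solvent control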;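 also: AGP1-GFP fusion strain of S. cerevisiae within a five-strain barcoded multiplex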); conditions: 3 h, at 10 µM, stronger effect = higher value
[6] = reduced mouse 2C T cell binding to pMHC/ICAM-1 vesicles – MLPCN validation set, flow cytometry, LFA-1/ICAM-1 modulator project, pilot screen (AID 2523;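 active = response below a set limit, under 55% cells CD8-positive and vesicle-bound, and CD8 cells' 90th-percentile brightness under 279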;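 as to vesicle binding response: mean PE anti-B7-1 fluorescence of CD8+ cells relative to row control; 100% = QL9-loaded vesicles with DMSO vehicle in the same plate row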); conditions: 2C mouse CD8+ T cells, at 7 µM, stronger effect = lower value; double positive events: measured here: CD8+/vesicle+ event percentage
[7] = molecular target: Integrin beta-1 (Homo sapiens) + Integrin alpha-4 (Homo sapiens) (UniProt P13612+P05556); assay: alpha4beta1 integrin LIBS antibody binding reduction – U937 cells, HUTS-21 mAb, flow cytometry, validation set, VLA-4 allosteric modulator project, pilot screen (AID 2674;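 active = inhibition above 50%, about 3 SD of the validation set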;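 also: antibody binding induced by the VLA-4 ligand LDV present at three times its Kd; 0% = LDV ligand with antibody and no compound and 100% = antibody without LDV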); conditions: HUTS-21 LIBS mAb binding, at 6.7 µM, stronger effect = higher value, binding induced by LDV ligand
Integrin beta-1 (Homo sapiens) + Integrin alpha-4 (Homo sapiens), sequence (P05556 whole entry, looked up): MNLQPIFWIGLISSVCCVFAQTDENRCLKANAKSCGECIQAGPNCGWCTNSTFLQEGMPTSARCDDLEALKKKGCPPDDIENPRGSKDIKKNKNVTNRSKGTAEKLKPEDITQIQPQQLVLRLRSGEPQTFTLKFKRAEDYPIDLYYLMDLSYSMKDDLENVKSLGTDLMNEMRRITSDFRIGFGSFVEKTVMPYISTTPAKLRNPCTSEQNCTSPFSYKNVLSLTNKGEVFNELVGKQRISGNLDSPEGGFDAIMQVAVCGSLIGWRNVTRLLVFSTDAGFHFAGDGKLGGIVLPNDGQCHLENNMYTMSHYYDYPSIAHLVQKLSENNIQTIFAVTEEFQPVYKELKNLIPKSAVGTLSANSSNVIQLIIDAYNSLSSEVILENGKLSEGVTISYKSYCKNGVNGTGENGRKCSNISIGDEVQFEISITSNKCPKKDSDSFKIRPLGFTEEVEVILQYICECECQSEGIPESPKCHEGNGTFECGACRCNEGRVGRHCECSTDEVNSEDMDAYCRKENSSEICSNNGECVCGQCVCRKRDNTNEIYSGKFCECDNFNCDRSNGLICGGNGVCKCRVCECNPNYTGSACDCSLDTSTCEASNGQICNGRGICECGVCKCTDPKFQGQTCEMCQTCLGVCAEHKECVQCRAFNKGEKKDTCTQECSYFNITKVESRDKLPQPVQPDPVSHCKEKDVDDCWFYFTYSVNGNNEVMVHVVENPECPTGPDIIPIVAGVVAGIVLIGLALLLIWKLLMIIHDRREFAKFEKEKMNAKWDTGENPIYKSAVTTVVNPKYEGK
Integrin beta-1 (Homo sapiens) + Integrin alpha-4 (Homo sapiens), sequence (P13612 whole entry, looked up): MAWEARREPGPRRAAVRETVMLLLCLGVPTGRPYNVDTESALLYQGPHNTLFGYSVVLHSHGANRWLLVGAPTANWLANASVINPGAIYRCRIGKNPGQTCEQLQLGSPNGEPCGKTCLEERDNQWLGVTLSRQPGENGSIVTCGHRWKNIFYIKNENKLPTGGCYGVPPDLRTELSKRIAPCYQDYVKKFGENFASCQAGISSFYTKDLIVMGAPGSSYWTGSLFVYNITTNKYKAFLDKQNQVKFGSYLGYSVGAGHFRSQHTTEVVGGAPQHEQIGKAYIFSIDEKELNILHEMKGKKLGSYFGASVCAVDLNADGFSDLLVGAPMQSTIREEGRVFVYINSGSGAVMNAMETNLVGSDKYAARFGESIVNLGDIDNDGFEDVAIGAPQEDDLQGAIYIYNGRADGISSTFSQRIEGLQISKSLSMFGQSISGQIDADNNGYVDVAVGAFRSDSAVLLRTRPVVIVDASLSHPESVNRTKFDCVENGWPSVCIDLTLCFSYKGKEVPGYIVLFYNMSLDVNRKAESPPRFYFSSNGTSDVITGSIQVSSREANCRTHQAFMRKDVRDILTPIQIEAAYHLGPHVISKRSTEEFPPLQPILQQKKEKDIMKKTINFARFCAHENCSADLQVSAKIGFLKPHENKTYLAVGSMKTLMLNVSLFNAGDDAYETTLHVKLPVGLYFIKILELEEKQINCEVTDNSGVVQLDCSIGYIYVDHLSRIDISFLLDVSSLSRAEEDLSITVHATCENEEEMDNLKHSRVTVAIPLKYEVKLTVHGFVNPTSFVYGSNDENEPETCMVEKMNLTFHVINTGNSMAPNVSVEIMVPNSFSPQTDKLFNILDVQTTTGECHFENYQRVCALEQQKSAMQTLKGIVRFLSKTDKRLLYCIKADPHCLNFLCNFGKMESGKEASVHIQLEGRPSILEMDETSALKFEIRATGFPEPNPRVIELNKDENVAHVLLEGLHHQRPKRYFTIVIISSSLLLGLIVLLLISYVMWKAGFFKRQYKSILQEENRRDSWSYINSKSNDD

[8] = calorie-restriction mimetic ROS inhibitors, yeast – validation compound set, pilot screen (AID 2706;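 active = superoxide response below 65% of plate, a cut near 3 SD across the whole screen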;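 also: yeast exposed to compound for one week at 30 degrees C before staining; 100% = mean of all compound wells on the same plate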); conditions: S. cerevisiae aging, superoxide DHE fluorescence; at 10 µM, stronger effect = lower value
[9] = molecular target: Beta-adrenergic receptor kinase 1 (Homo sapiens) (UniProt P25098); assay: GRK2 binders displacing RNA aptamer, biochemical, validation, human GRK2, bead flow cytometry (AID 488806;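 active = aptamer binding inhibition above 30%, about 3 SD of noise from non-fluorescent compounds; inactive = inhibition at or below 30%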); conditions: bead-bound GRK2, FAM-aptamer displacement, at 10 µM, stronger effect = higher value
Beta-adrenergic receptor kinase 1 (Homo sapiens), sequence (P25098 whole entry, looked up): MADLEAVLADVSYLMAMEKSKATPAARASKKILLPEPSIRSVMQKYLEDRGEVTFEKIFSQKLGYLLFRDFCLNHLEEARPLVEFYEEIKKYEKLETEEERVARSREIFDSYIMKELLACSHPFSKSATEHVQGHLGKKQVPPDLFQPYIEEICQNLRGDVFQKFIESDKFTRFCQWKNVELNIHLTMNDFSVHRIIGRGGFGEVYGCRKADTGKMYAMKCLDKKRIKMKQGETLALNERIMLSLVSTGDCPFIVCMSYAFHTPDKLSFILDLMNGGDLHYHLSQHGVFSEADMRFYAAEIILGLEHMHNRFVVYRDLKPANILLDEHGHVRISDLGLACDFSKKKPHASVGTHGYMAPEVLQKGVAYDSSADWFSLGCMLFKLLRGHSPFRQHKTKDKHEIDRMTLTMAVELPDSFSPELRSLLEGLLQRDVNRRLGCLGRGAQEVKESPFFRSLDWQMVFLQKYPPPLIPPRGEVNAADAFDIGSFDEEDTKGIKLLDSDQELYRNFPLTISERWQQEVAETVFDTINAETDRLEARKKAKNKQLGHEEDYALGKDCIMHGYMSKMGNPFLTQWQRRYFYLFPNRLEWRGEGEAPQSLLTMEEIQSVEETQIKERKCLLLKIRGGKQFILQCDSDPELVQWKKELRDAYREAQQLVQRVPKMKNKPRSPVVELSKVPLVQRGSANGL

[10] = molecular target: AP-2 complex subunit beta (Homo sapiens) (UniProt P63010); assay: beta-arrestin/AP2 interaction blockers – biochemical, validation set, GST-AP2 beads, flow cytometry, pilot screen (AID 504541;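 active = inhibition above 54%, about 3 SD of non-fluorescent compounds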;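 also: AP2 carries R879A mutation and is captured from E. coli lysate; bead-bound FITC arrestin peptide fluorescence measuring arrestin peptide binding to AP2; 0% = DMSO wells and 100% = excess unlabeled arrestin peptide control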); conditions: FITC arrestin peptide, at 10 µM, stronger effect = higher value, AP2 beta2 appendage fragment, R879A mutant
AP-2 complex subunit beta (Homo sapiens), sequence (P63010 whole entry, looked up, the tested form may be a part, one chain of several): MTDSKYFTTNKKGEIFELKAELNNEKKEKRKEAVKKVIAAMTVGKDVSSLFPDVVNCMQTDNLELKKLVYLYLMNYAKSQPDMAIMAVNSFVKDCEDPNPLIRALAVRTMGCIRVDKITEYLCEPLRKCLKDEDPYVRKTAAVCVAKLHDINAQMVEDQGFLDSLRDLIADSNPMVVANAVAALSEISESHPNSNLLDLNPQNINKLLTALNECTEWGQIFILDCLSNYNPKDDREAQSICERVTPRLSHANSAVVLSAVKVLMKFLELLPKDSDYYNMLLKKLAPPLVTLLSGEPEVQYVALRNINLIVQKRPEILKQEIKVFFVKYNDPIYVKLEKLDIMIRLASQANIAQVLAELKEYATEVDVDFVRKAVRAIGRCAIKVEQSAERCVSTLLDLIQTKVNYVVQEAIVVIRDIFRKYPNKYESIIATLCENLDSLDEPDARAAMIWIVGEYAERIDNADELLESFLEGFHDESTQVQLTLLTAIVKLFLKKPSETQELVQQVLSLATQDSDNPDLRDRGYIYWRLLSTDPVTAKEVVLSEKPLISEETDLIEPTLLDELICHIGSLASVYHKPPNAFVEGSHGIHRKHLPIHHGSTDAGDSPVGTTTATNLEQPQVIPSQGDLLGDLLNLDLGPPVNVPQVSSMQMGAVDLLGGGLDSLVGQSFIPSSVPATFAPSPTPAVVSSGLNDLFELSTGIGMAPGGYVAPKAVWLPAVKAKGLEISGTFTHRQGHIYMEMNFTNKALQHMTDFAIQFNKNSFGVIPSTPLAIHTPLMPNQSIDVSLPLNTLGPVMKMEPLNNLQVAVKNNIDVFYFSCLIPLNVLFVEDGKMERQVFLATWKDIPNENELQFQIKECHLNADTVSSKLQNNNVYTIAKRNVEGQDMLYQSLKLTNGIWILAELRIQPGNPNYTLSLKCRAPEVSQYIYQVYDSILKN

[11] = cytosolic pH regulators acting via V-ATPase – S. cerevisiae, pHLuorin, HTS validation (AID 504600; in the data active = response above about 15%;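 also: plate controls were DMSO for no effect and reference compound for full effect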); conditions: V-ATPase proton transport, at 10 µM, stronger effect = higher value
[12] = system: anti-desmoglein-3 scFv antibody binding to human DSG3; assay: blockers of pathogenic pemphigus antibody–desmoglein-3 binding – biochemical, validation compound set, bead-based, flow cytometry, pilot screen (AID 588368;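 active = binding below the plate cutoff, the plate median minus 3 SD, with a reading above zero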;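 also: signal is the median channel fluorescence of bead-bound GFP antibody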); conditions: Protein G beads, DSG3-Fc, scFv-GFP binding, at 10 µM, stronger effect = lower value
[13] = Nile Red efflux blockade in pump-expressing yeast – validation compound set, multiplex, phenotypic, pilot screen (AID 588506;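 active = efflux inhibition above 0.42, the validation set average plus 4 SD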;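 also: Nile Red retained in cells so higher fluorescence means more efflux inhibition; 0 = negative control wells and 1 = enniatin B 25 µM full block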); conditions: S. cerevisiae pump-expressing triplex, Nile Red efflux flow cytometry; at 10 µM; stronger effect = higher value; the pumps come from Candida albicans
[14] = molecular target: ATP-binding cassette sub-family B member 6 (Homo sapiens) (UniProt Q9NP58); assay: blockers of ABCB6-driven porphyrin uptake – K562-ABCB6 cells, flow cytometry, validation set, pilot screen (AID 588550;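 active = inhibition above the screen-wide mean plus 3 SD, about 51%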;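 also: 0% = DMSO wells and 100% = benzethonium chloride 70 µM positive control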); conditions: K562-ABCB6 porphyrin accumulation, 1 h, at 10 µM, stronger effect = higher value
ATP-binding cassette sub-family B member 6 (Homo sapiens), sequence (Q9NP58 whole entry, looked up): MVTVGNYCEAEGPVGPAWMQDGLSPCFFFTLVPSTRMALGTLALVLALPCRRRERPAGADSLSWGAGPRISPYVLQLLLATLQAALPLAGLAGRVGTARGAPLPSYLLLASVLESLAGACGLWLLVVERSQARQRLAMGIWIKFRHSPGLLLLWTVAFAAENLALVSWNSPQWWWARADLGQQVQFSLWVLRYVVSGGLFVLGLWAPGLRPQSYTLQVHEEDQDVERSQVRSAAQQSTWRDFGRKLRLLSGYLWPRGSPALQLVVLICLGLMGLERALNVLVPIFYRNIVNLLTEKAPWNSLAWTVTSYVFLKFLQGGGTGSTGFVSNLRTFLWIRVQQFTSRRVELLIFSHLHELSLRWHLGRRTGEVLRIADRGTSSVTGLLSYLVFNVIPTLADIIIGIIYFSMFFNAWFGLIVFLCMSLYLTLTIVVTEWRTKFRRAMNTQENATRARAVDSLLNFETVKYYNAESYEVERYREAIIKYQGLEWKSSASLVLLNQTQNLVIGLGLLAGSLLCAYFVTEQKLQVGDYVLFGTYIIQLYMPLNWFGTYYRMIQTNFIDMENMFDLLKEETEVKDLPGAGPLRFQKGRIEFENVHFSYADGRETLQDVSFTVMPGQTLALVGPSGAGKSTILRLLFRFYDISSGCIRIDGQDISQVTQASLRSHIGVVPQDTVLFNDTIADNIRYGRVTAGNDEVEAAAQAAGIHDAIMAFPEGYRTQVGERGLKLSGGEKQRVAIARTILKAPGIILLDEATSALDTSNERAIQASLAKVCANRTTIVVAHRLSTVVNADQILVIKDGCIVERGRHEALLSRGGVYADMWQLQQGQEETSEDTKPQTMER

[15] = AML differentiation inducers, ER-HoxA9 marrow cells – cell-based, GFP/MAC1 double positive, flow cytometry, validation set, primary screen (AID 588685;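 active = differentiation response of at least 50%, scaled between solvent and reference control, from cells with both markers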;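 also: compound exposure lasts four days before antibody staining and flow analysis; 0% = DMSO wells and 100% = 5 µM fulvestrant positive control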); conditions: stronger effect = higher value, normalized: vehicle 0, fulvestrant 100

SMILES	percent of DMSO control GFP [1]	GFP response vs DMSO [2]	percent response of DMSO control [3]	GFP response vs DMSO [4]	GFP response, % of DMSO [5]	double positive events [6]	vesicle binding response [6]	inhibition [7]	superoxide response (% of plate) [8]	aptamer binding inhibition [9]	inhibition [10]	response [11]	binding (% of control) [12]	efflux inhibition (fraction of control) [13]	inhibition [14]	differentiation response [15]
CC[n+]1c(C)sc2cc(C)ccc21	96.4% (inactive)	103% (inactive)	87.1% (inactive)	116% (inactive)	95.4% (inactive)	50%	138% (inactive)	-11.4% (inactive)	106% (inactive)	6% (inactive)	-14% (inactive)	-1.58% (inactive)	102% (inactive)	0.44 (active)	15% (inactive)	-13.1% (inactive)
CC(C)Cc1ccc(C(C)C(=O)Nc2ccc(O)cc2)cc1 (stereo not given)	103% (inactive)	105% (inactive)	107% (inactive)	106% (inactive)	99.7% (inactive)	58.6%	178% (inactive)	13.8% (inactive)	110% (inactive)	2% (inactive)	33.6% (inactive)	-13.1% (inactive)	105% (inactive)	0.14 (inactive)	1% (inactive)	0% (inactive)
CCCCC1C(=O)N(c2ccccc2)N(c2ccccc2)C1=O	98.1% (inactive)	117% (inactive)	101% (inactive)	89.7% (inactive)	97.5% (inactive)	66%	258% (inactive)	3.55% (inactive)	94.9% (inactive)	0% (inactive)	33.1% (inactive)	-1.74% (inactive)	111% (inactive)	-0.06 (inactive)	8% (inactive)	17.2% (inactive)
COC(=O)c1cc(=O)c2ccc(OC)cc2o1	99.1% (inactive)	97.9% (inactive)	111% (inactive)	100% (inactive)	90.9% (inactive)	52.9%	152% (inactive)	17.5% (inactive)	94.7% (inactive)	1% (inactive)	-3.93% (inactive)	37.7% (active)	101% (inactive)	0.03 (inactive)	6% (inactive)	-11.5% (inactive)
O=C(CCCCC(=O)NC1CCCC1)NC1CCCC1	96.8% (inactive)	102% (inactive)	105% (inactive)	95.4% (inactive)	93.7% (inactive)	53.7%	181% (inactive)	10% (inactive)	103% (inactive)	0% (inactive)	3.46% (inactive)	3.11% (inactive)	102% (inactive)	0.29 (inactive)	6% (inactive)	-11.5% (inactive)
CC(C)Cn1c(=S)[nH]c2cc(C(=O)O)ccc2c1=O	105% (inactive)	97.9% (inactive)	108% (inactive)	84.3% (inactive)	98.5% (inactive)	61%	197% (inactive)	-1.17% (inactive)	106% (inactive)	4% (inactive)	-1.44% (inactive)	-0.3% (inactive)	96.7% (inactive)	-0.01 (inactive)	2% (inactive)	-26% (inactive)
CCCN(CCC)S(=O)(=O)c1ccc(C(=O)O)cc1	101% (inactive)	107% (inactive)	96.9% (inactive)	124% (inactive)	104% (inactive)	56.2%	170% (inactive)	1.62% (inactive)	104% (inactive)	1% (inactive)	-3.49% (inactive)	0.87% (inactive)	99.3% (inactive)	-0.05 (inactive)	4% (inactive)	-24.4% (inactive)
NCCCC(=O)O	97.8% (inactive)	99.9% (inactive)	95.9% (inactive)	103% (inactive)	96.7% (inactive)	57.8%	192% (inactive)	10.9% (inactive)	103% (inactive)	0% (inactive)	2.65% (inactive)	-1.76% (inactive)	99.8% (inactive)	0.94 (active)	-31% (inactive)	-13.1% (inactive)
CC(C)[N+]1(C)[C@@H]2CC[C@H]1CC(OC(=O)C(CO)c1ccccc1)C2 (stereo not given in full)	101% (inactive)	95.9% (inactive)	102% (inactive)	101% (inactive)	104% (inactive)	53.4%	158% (inactive)	27.7% (inactive)	94.6% (inactive)	-2% (inactive)	7.81% (inactive)	2.53% (inactive)	102% (inactive)	-0.12 (inactive)	11% (inactive)	-9.89% (inactive)
CC(C)C[C@H](NC(=O)[C@@H]1Cc2ccccc2CN1C(=O)OC(C)(C)C)C(=O)NCC1CCC(C(=O)O)CC1 (stereo not given in full)	99.3% (inactive)	95.9% (inactive)	105% (inactive)	92.3% (inactive)	99.9% (inactive)	59.9%	257% (inactive)	1.62% (inactive)	93.6% (inactive)	3% (inactive)	-3.49% (inactive)	-10.3% (inactive)	101% (inactive)	-0.12 (inactive)	7% (inactive)	-27.6% (inactive)
